Screens deposited in PubChem by National Center for Advancing Translational Sciences (NCATS).
Sm TGR block: inhibitors of Schistosoma mansoni thioredoxin glutathione reductase; 360,000 tested, 3% active; Q962Y6; purified TGR, DTNB reduction, TNB absorbance 405 nm; Potency, µM (series often up to 114 µM), without a hit: top-dose activity change, negative = inhibition, usual class: inhibitors; note: nearly all actives have a fitted effect of over 60% in size
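TGR 20 nM + NADPH 100 uM (dispensed conc.), cpd preinc 15 min RT; start with NADPH (500 uM addition) then DTNB (15 mM addition). Kinetic TNB absorbance, 405 nm filter. Four-parameter Hill fit across titration.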
Giardia FBPA inh: Giardia lamblia aldolase inhibition; A8B2U2; purified Giardia FBPA; Potency, µM (highest dose often 59.6 µM), for inactives: at the highest dose activity, negative = inhibition, actives largely listed as inhibitors; 290,000 tested, 0.71% active; note: nearly all actives have a fitted effect of over 55% in size
Target sequence (A8B2U2 whole entry, looked up): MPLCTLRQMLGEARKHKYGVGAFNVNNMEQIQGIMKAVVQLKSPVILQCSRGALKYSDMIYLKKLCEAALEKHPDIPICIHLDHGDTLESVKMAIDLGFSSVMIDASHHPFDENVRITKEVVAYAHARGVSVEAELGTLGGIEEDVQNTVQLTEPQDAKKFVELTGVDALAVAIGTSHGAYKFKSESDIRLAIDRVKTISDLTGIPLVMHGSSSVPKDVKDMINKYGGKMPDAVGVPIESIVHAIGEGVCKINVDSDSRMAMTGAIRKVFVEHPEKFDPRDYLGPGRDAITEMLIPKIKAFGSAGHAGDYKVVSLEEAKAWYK
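Giardia FBPA (40 nM reagent) was preincubated 10 min at RT with compound (up to 57.5 uM final), then substrate plus GAPDH/TPI/NAD/arsenate coupling system with diaphorase/resazurin was added; resorufin fluorescence (525/598 nm) was read after 20 min.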
AmpC detergent: inhibitors of E. coli AmpC beta-lactamase with detergent; AmpC hydrolysis of nitrocefin, absorbance 480 nm, 0.01% Triton; Potency, µM (series often up to 114 µM), without a hit: top-dose activity change, negative = inhibition, actives largely listed as inhibitors; 370,000 tested, 0.041% active; AID 485294;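 note: 0% = no-compound wells and -100% = no-enzyme wells; nearly all actives have a fitted effect of over 25% in size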
Target sequence (P00811 whole entry, looked up): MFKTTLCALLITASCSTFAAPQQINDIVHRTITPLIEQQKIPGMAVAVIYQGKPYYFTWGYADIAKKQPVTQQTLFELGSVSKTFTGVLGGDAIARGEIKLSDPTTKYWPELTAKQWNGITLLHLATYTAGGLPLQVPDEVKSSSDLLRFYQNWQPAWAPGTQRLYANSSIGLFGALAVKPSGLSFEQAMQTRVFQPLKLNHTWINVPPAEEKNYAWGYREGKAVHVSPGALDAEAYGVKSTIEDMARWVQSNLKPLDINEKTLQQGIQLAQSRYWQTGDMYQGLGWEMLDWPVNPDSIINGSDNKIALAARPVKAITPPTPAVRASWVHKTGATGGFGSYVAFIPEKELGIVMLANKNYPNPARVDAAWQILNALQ
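20 mM phosphate pH 7.0 + 0.01% (detergent screen) or 0.0001% Triton X-100; 5.3 nM AmpC reagent; cpd preinc 15 min RT; nitrocefin (800 uM stock) to start; A480 q20 s × 4 min; Activity was normalised to no-enzyme and no-compound control wells.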
AmpC inh no detg: blocks E. coli AmpC beta-lactamase in detergent-free assay; AID 485341; P00811; Potency, µM (highest dose often 57.1 µM), for the others: at the top dose activity change, negative = inhibition, hits mostly inhibitors; 330,000 tested, 0.52% active; AmpC nitrocefin hydrolysis, absorbance 480 nm, 0.0001% Triton;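 note: plate controls were no compound for no effect and no enzyme for full effect; nearly all actives have a fitted effect of over 20% in size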
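20 mM phosphate pH 7.0 + 0.01% (detergent screen) or 0.0001% Triton X-100; 5.3 nM AmpC reagent; cpd preinc 15 min RT; nitrocefin (800 uM stock) to start; A480 q20 s × 4 min; Activity was normalised to no-enzyme and no-compound control wells.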
RE007 growth inh: less growth of the S. pombe RE007 Vpr strain. S. pombe RE007 Vpr strain, BacTiter-Glo ATP luminescence, 24 h. Potency, µM (top dose mostly 92.2 µM), for inactives: at the highest dose activity change, negative = less growth, hits mostly inhibitors. 360,000 tested, 0.21% active; active = well fitted falling curve with a large enough effect; inconclusive = small, poorly fitted or top-dose-only effect; inactive = no such curve, though single readings can be large or run the other way; note: nearly all actives have a fitted effect of over 50% in size
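Fission yeast strain RE007, carrying one chromosomally integrated HIV-1 vpr copy, was seeded at OD 0.01 in PMG+AL medium with 23 nL pinned compound. After 24 h at 30 °C and 99% humidity, viability was read by BacTiter-Glo luminescence.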
Active calls of the source: *; ? = inconclusive; · = no result given; [ ] = remark or other dose. Most compounds without a hit are left out; they make up all but 3.4% or so of the library. Unless noted, calls come from the whole dose curve; as a rule, active = well fitted curve in the direction sought with a large enough effect; inconclusive = small, poorly fitted or top-dose-only effect, or another doubt; inactive = no such curve, though single readings can be large; an effect the other way counts as inactive or inconclusive. Unless noted, % is set by controls: 0 for no effect and ±100 for the full control effect; potency is the fitted concentration of half-maximal effect.

SMILES | Sm TGR block | Giardia FBPA inh | AmpC detergent | AmpC inh no detg | RE007 growth inh
CCC(C)NC(=O)c1cn(CC)c2ccc(S(=O)(=O)N3CCCCC3)cc2c1=O (centres undefined) | 8% | -1% | -1% | 25% | -10%
COc1cccc(NC(=O)Cc2ccccc2)c1 | -11% | 1% | ? | -11% | ?
COc1ccc(-c2cc(C(F)F)n3ncc(C(=O)N4CCN(C(=O)c5ccco5)CC4)c3n2)cc1 | 28µM* | 5% | -20% | 189% | -7%
COc1ccc(C(C[N+](=O)[O-])c2c(-c3ccccc3)cc3ccccn23)cc1 (centres undefined) | -30% | -5% | 7% | -12% | ?
O=c1cc(-c2ccccc2O)oc2cc(O)ccc12 | · | -1% | · | · | ·
CCC(=NCc1ccco1)c1c(O)n(-c2ccc(Cl)cc2)c(=O)[nH]c1=O | 40µM* | 2% | 4% | -26% | 6%
COc1ccccc1NC(=O)CSc1n[nH]c(-c2ccccn2)n1 | -4% | -14% | ? | -32% | 2%
Cc1ccc(-c2[nH][nH]c(=O)c(=O)c2N=Nc2ccccc2)cc1 | -12% | -30% | 3% | -7% | -5%
O=C(NCc1ccccc1Cl)c1ccc2nc([C@@H]3O[C@H](CO)[C@@H](O)[C@H]3O)[nH]c2c1 | · | · | · | · | -3%[18.4 µM]
COC(=O)C1(C(F)(F)F)N=C2Sc3ccccc3N2C(N2CCOCC2)=N1 (centres undefined) | 2% | 1% | -20% | 0.32µM* | 0%
O=C(/C(=N/O)c1ccccc1)c1ccccc1 | · | · | · | · | 4%
CCN(CC)C(=O)OCCc1cc2ccccc2c(=O)o1 | 3.2µM* | · | -2% | -25% | 4%
Cc1nn(CCO)c2nc(-c3cccs3)cc(C(F)(F)F)c12 | 25µM* | 0% | 0% | 70% | -13%
CS(=O)(=O)N(Cc1ccccc1)c1ccc(C(=O)Nc2cccc(Cl)c2)cc1 | 7% | · | 3% | · | ·
Cc1ccc(C(=O)OC2=C(C(=O)c3ccccc3)N(C)S(=O)(=O)c3ccccc32)cc1 | 4% | · | 10% | · | ·
COc1ccc(NC(=O)COC(=O)c2cc(Cl)ccc2O)cc1S(=O)(=O)N1CCCCC1 | -9% | · | ? | -22% | 3%
N#CC1(NC(=O)COC(=O)c2cc(O)c3ccccc3c2O)CCCCC1 | 22µM* | · | -15% | -40% | ?
c1ccc(NCCc2ccccn2)cc1 | · | · | · | · | -12%
Cc1ccc(NC(=O)COC(=O)/C=C/c2ccco2)cc1S(=O)(=O)N(C)C | 25µM* | 3% | -9% | -19% | ·
C=CCc1ccc(OCC(O)CN2CCC(Cc3ccccc3)CC2)c(OC)c1 (centres undefined) | 50µM* | -7% | -8% | 51% | 11%
O=C(O)c1ccccc1SC1CC(=O)N(C2CCCCC2)C1=O (centres undefined) | 4µM* | 5% | ? | 2% | 8%
O=C(NCCC1CCCCN1S(=O)(=O)c1ccccc1)C(=O)NCc1ccccc1F (centres undefined) | -8% | · | -5% | -14% | -6%
Cc1ccc(S(=O)(=O)/N=C2/C=C(C3C(=O)CC(C)(C)CC3=O)C(=O)c3ccccc32)cc1 | 14µM* | ? | -3% | -35% | ?
CC1(C)Cc2c(ccc3ccccc23)/C(=C/C#N)N1 | 45µM* | -26% | -3% | -23% | 8%
CCc1ccc(S(=O)(=O)/N=C2/C=C(Sc3ncn[nH]3)C(=O)c3ccccc32)cc1 | 0.32µM* | 0.79µM* | -7% | 20µM* | ?
SMILES | Sm TGR block | Giardia FBPA inh | AmpC detergent | AmpC inh no detg | RE007 growth inh
CCN(CC)S(=O)(=O)c1ccc(S(=O)(=O)N(CC(=O)Nc2ccccc2)Cc2ccco2)cc1 | 28µM* | 0% | -1% | -44% | -16%
Cc1ccc(N(C(=O)CCl)C(C(=O)NC2CCCCC2)c2cccnc2)cc1C (centres undefined) | 14µM* | 5% | -6% | 175% | 3%
CN(C)C/C(Cl)=C(\Cl)c1ccccc1 | 20µM* | -7% | ? | -6% | -20%
O=C(O)Cc1sc(Nc2ccccc2)nc1-c1ccc(Cl)cc1 | 45µM* | 5% | 0% | -40% | -2%
CCOC(=O)C1CCN(CC(=O)Nc2c(C(=O)OC)[nH]c3ccccc23)CC1 | 3% | 3% | ? | 14% | ·
O=C(CCN1C(=O)S/C(=C\c2cccs2)C1=O)NC1=NCCS1 | -1% | 3% | -3% | 22µM* | -15%
O=C(O)C1=C[C@H](c2cccs2)C[C@H](OCc2ccc(CO)cc2)O1 | 35µM* | 7% | 1% | -22% | -3%
CC(=O)N1C(C(=O)O)Cc2c([nH]c3ccccc23)C1(C)C (centres undefined) | -3% | 7% | -5% | -7% | -8%
Cc1ccc(-c2nc(CS(=O)CC(=O)NC3CC3)c(C)o2)cc1 (centres undefined) | ? | · | -3% | -8% | -4%
O=C(C1=C(O)C(=O)N(CCN2CCOCC2)C1c1cccc(Br)c1)c1cc2ccccc2o1 (centres undefined) | 0% | · | 4% | 33% | 8%
O=C(C[n+]1ccccn1)c1ccccc1 | -11% | -17% | -13% | -25% | -2%
COCCn1c(C)cc(O)c(C(c2cccc(F)c2)N2CCN(c3ccccc3)CC2)c1=O (centres undefined) | 7.9µM* | · | 0% | · | ·
CC(c1ccccc1)N1CCn2c(nc3cc(NC(=O)c4cccs4)ccc32)C1 (centres undefined) | ? | -8% | 3% | -33% | -9%
COCC1CCCCN1C(=O)CCCn1nnnc1CN1CCC(C)CC1 (centres undefined) | 4% | 6% | -9% | -5% | -10%
O=C(CCl)NN=C(c1ccccc1)c1ccccc1 | 11µM* | -8% | 0% | -25% | -13%
C(=N\Nc1nncc2ccccc12)/c1ccccn1 | -6% | -17% | -7% | -5% | ?
Cc1ccc2c(C(=O)CN3CCCCC3)c(C)[nH]c2c1 | 20µM* | -2% | -14% | -2% | -7%
O=C(Oc1cccc(OC(=O)N2CCCCC2)c1)N1CCCCC1 | 8% | 3% | 0% | -4% | ?
COc1ccc(C(C[N+](=O)[O-])c2c(-c3ccccc3)cc3ccccn23)cc1OC (centres undefined) | 7.9µM* | -21% | -4% | · | ?
CCOc1ccc(N2C(=O)CC(SCCN)C2=O)cc1 (centres undefined) | ? | -24% | ? | -2% | 20µM*
Cc1ccc(S(=O)(=O)N2CCN(C(=O)CN3CCOCC3)C2c2ccccc2)cc1 (centres undefined) | 40µM* | 8% | -13% | 15% | 17%
O=C(NCC(c1cccs1)N1CCOCC1)c1cc(S(=O)(=O)N2CCOCC2)ccc1F (centres undefined) | -17% | · | -15% | -7% | -15%
CN1CCc2c(sc3c2c(=O)n(-c2cccc(Cl)c2)c2nncn32)C1 | · | · | · | · | -1%
Nc1ccc(N2CCN(c3ccc(F)cc3)CC2)cc1 | 0% | 2% | -9% | -28% | -16%
O=C(CCCNC(=O)c1ccc(Cl)cc1)NCc1ccc(F)cc1 | 10% | 6% | 5% | -1% | 10%
Cc1cc(C)c(S(=O)(=O)/N=C2\C=C(Nc3ccc(C(=O)O)cc3)C(=O)c3ccccc32)c(C)c1 | ? | ? | -12% | 13µM* | -17%
CC(=O)Nc1ccc(S(=O)(=O)N(Cc2cc3ccc(C)cc3[nH]c2=O)CC2CCCO2)cc1 (centres undefined) | -4% | · | 2% | 81% | 6%
O=C(O)CC12CC3CC(C1)CC(n1ncc(NCc4ccccc4Cl)c(Cl)c1=O)(C3)C2 | -5% | -1% | -2% | -11% | 0%
